A selection: hits, their analogues and other compounds. The true share with any hit is near 1.9%.
PABP FP inh: PABP poly(A) RNA binding inhibitors, primary screen, biochemical, fluorescence polarization, uHTS. calls only at 35 µM. hit rate 1% among 290,000;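 note: calls also rest on retests at 20 µM and on dose response follow-up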
Target sequence (P11940 whole entry, looked up): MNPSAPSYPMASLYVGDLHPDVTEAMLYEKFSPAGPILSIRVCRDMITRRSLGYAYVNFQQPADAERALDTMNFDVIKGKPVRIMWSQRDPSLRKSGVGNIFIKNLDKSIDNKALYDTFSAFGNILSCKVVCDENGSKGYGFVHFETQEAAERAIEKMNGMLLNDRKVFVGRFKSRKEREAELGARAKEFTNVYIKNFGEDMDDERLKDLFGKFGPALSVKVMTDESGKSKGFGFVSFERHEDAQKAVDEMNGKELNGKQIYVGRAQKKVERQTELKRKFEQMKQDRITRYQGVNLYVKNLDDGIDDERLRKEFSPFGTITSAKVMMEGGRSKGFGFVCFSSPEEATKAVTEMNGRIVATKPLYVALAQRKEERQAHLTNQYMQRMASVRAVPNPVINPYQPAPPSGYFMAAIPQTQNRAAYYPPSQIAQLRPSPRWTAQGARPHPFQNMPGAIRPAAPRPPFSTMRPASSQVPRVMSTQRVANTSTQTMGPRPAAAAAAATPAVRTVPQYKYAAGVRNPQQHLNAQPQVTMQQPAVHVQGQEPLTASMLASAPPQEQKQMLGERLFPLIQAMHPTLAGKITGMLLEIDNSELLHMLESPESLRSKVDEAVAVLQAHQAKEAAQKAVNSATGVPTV
MLLE-PAM2 inh: inhibitors of PABP1 MLLE–PAM2 peptide binding, primary screen, biochemical, fluorescence polarization, FITC-PAM2, GST-MLLE. Polyadenylate-binding protein 1 (Homo sapiens), P11940. inhibition, % at 20 µM. hit rate 0.36% among 360,000. AID 588489, 2011; in the data active = inhibition above about 35%, passing the limit was not always enough
14-3-3 Bad PPI: inhibitors of 14-3-3 zeta/Bad binding, primary screen, biochemical, TR-FRET, bovine 14-3-3 zeta | TR-FRET 14-3-3zeta/Dy647-pBad peptide displacement, 1 h | inhibition, % at 21.7 µM | hit rate 0.71% among 220,000;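 active = inhibition above about 70%, limit read from the data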
eIF4E-4G inh: eIF4E–eIF4G protein interaction inhibitors, primary screen, biochemical, uHTS, TR-FRET, eIF4GI fragment. AID 782, 2007. TR-FRET eIF4E-eIF4GI(517-606) binding, 2 h. Eukaryotic translation initiation factor 4E (Mus musculus) + Eukaryotic translation …. hit rate 0.37% among 220,000. inhibition, % at 21.7 µM;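 active = inhibition above about 30%, limit read from the data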
eIF4H FP inh: human eIF4H binding inhibitors, primary screen, translation initiation inhibitor project, biochemical, uHTS, fluorescence polarization; eIF4H fluorescence polarization binding assay; Eukaryotic translation initiation factor 4H (Homo sapiens), Q15056; hit rate 0.94% among 290,000; AID 2012, 2009; inhibition, % at 35 µM;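 note: calls also rest on retests at 20 µM and on dose response follow-up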
A number is an active result; - = inactive; ? = inconclusive; . = not tested or not shown; + = active, no number; [ ] = another dose, or the depositor's remark. Unless noted, the rule behind the calls is not given here.

SMILES | PABP FP inh | MLLE-PAM2 inh | 14-3-3 Bad PPI | eIF4E-4G inh | eIF4H FP inh
O=C(NCc1cccnc1)Nc1ccc(F)cc1F | - | - | 87.4 | - | -
Cc1ccc(OCC(=O)NNC(=O)c2cccnc2)cc1 | - | - | - | - | -
Cc1ccc(/C=C/C(=O)NCc2ccco2)o1 | + | . | - | - | ?
CC1C/C(=C/c2cccn2C)C(=O)/C(=C/c2cccn2C)C1 (centres undefined) | + | - | - | - | 58
COc1cc(/C=N/NC(=O)c2ccncc2)ccc1OC(=O)c1cccc(Br)c1 | - | - | . | . | -
CCOC(=O)CSc1ccc2nnc(CCNS(=O)(=O)c3ccccc3)n2n1 | - | - | 83 | - | -
C[C@H]1CN([C@@H](C)CO)C(=O)CCCn2nncc2CO[C@@H]1CN(C)Cc1ccc(C(=O)O)cc1 | . | - | . | . | .
CN(C)S(=O)(=O)c1cccc(NC(=O)COC(=O)/C=C/c2ccc(Br)o2)c1 | + | - | - | - | ?
Cc1cc(C(=O)OCC(=O)c2ccc(Br)s2)c(C)o1 | + | . | - | - | 70.0
C/C=C/c1cnc2c(c1)C(=O)N([C@H](C)CO)C[C@@H](C)[C@@H](CN(C)C(=O)NC1CCCC1)O2 | . | - | . | . | .
COCCN(CC(=O)Nc1cccc(C)c1C)C(=O)c1oc2c(Cl)cccc2c1C | . | - | . | . | .
COC(=O)C1=C(O)/C(=C/c2cccc(OC)c2O)N=C1C | - | - | - | - | -
CC1(C)CC(=O)C=C(c2cccc(Br)c2)C1 | . | - | . | . | .
O=C(NCCn1ccc2ccccc21)C1CCCCC1 | - | - | - | - | -
Oc1ccc(O)c(Cc2nc3ccccc3s2)c1 | + | - | - | - | 82
CC1(C)C(=O)Nc2ccccc2N1C(=O)COC(=O)Cc1ccccc1F | . | - | . | . | .
C/C(=N\NC(=O)c1cc(O)cc(O)c1)c1ccc(NC(=O)Cc2ccccc2)cc1 | + | - | . | . | 100.6
COc1ccc(OC)c(NC(=O)c2ccc3c(=O)n(CCc4ccccc4)c(=S)[nH]c3c2)c1 | - | - | - | - | -
COCCNC(=O)c1onc(CSc2ccc(F)c(F)c2)c1C(=O)O | - | - | 76.6 | - | -
COc1ccc(C(OC(=O)c2c(C)noc2C)C(=O)NC2CCCC2)cc1 (centres undefined) | - | - | 82 | - | -
Cc1cc(NC(=O)Nc2cc(C)nn2-c2ccccc2)n(-c2ccccc2)n1 | - | - | - | - | -
Cc1cccc(C(=O)Oc2ccc(/C=N/NC(=O)c3cc(O)cc(O)c3)cc2)c1 | + | - | . | . | 99
COc1ccc(C(c2nnnn2Cc2ccccc2)N2CCN(C/C=C/c3ccccc3)CC2)cc1 (centres undefined) | . | - | . | . | .
Cc1cccc2nc(-c3ccccc3)nc(N[C@@H](CO)c3ccccc3)c12 | - | - | 76.0[fluorescence artefact?] | - | -
Cc1ccc(C)c(C(=O)Cn2c(NCCO)nc3ccccc32)c1 | - | - | . | . | -
SMILES | PABP FP inh | MLLE-PAM2 inh | 14-3-3 Bad PPI | eIF4E-4G inh | eIF4H FP inh
O=C1CCCN1CC(CN1CCOCC1)Sc1nnnn1-c1ccccc1 (centres undefined) | - | - | 79 | - | -
Cc1cc(C=O)c(C)n1-c1ccc(N2CCOCC2)c([N+](=O)[O-])c1 | + | - | - | - | 82.1
Cc1c(O)cnc2nn(-c3ccccc3)c(=N)n12 | . | - | . | . | .
C#CCOCCOCCOCCNc1nc(N2CCN(C(=O)Cn3cc(CC(C)O)nn3)CC2)nc(N2CCN(C(=O)[C@H](C)n3cc(CCCN=C(N)N)nn3)CC2)n1 (some centres undefined) | - | . | 84 | - | -
COC(=O)COc1ccc(C2Nc3c(Cl)ccc(C(=O)O)c3C3C=CCC32)cc1 (centres undefined) | + | - | - | - | -
O=C(NC(Cc1ccccc1)C(=O)N1CCN(c2ccc(F)cc2)CC1)c1ccccc1 (centres undefined) | . | - | . | . | .
CC1(c2ccccc2Cl)NC(=O)N(CC(=O)NCc2ccc3c(c2)OCO3)C1=O (centres undefined) | - | - | . | . | -
O=C(/C=C/c1ccco1)NCc1ccco1 | + | - | - | - | 86
CN(/N=C/c1ccc(-c2ccc([N+](=O)[O-])cc2)o1)c1ccccc1 | - | - | . | . | -
CC(=O)Nc1ccc(SC[C@H](Cc2ccccc2)N2CC[C@@H](C(C)(C)C)CCC2=O)cc1 | . | 42 | . | . | .
O=c1c2cc(N3CCOCC3)ccc2[nH]c(=S)n1Cc1ccco1 | + | - | . | . | 91
COCCNC(=O)CN(C(=O)CCC(=O)Nc1ccccn1)c1ccc(C)cc1C | - | - | . | . | -
COCCNC(=O)c1onc(CSc2cc(C)ccc2C)c1C(=O)O | - | - | 77.8 | - | -
C#CCN1C(=O)C(O)(CC(=O)c2ccc(OC)c(OC)c2)c2ccccc21 (centres undefined) | - | - | - | 97 | -
Cc1ccc2cc(CCNS(=O)(=O)c3ccc(F)cc3)c(=O)[nH]c2c1C | - | - | - | - | -
CCCCC(=O)Nc1ccc(NC(=O)CC)cc1OC | - | - | - | - | -
C/C(=N\NC(=O)c1ccccc1O)c1cccc(NC(=O)c2ccccc2)c1 | - | - | . | . | -
Cc1ccc(NCC(=O)c2ccccc2)cc1Cl | - | - | - | - | -
O=C(NC(=S)NNS(=O)(=O)c1ccccc1)c1cccnc1 | - | 48.2 | - | - | -
CC(C)(O)C(=O)N=Nc1c(O)[nH]c2ccccc12 | - | - | - | - | -
CN(/N=C/c1cc(Cl)cc(Cl)c1O)c1c(Cl)cccc1[N+](=O)[O-] | - | - | - | - | -
CCOC(=O)c1cnc2ccc(Br)cc2c1NCCO | - | - | - | - | -
CC[n+]1ccc2cc(OC)c(OC)cc2c1Cc1ccc(OC)c(OC)c1 | + | - | - | - | -
CC(=O)OCC=C1CCC2C3CC(C)C4=CC(=O)CCC4(C)C3C(O)CC12C (centres undefined) | . | - | . | . | .
COC(=O)CCCC1=CC2=CC(=O)C(C)(OC(=O)c3cccs3)C(=O)C2=CN1CCCOC(C)C (centres undefined) | + | - | - | - | -
SMILES | PABP FP inh | MLLE-PAM2 inh | 14-3-3 Bad PPI | eIF4E-4G inh | eIF4H FP inh
CCN(CC(=O)Nc1c(F)cccc1F)C(=O)CNC(=O)c1ccc2c(c1)OCO2 | + | - | . | . | -
S=C1NCCNC(=S)NCCOCCOCCN1 | - | - | - | - | +
COc1ccc(N/C=C(\C=C\C#N)S(=O)(=O)c2ccccc2)cc1 | - | - | . | . | -
CCOC(=O)c1ccc(NC(=O)CSc2nc(C)cc(=O)[nH]2)cc1 | + | - | - | - | 81
Cc1ccc(C(=O)N/C(=C\c2ccc(-c3ccccc3[N+](=O)[O-])o2)C(=O)NCCCN2CCOCC2)cc1 | + | - | . | . | 98
O=C(N=Nc1ccc(NOC(=O)c2ccccc2Br)cc1)c1ccccc1O | - | . | - | - | -
N/C(Cc1nc2ccccc2s1)=N\O | - | - | - | - | -
CCSc1nc(N2CCOCC2)c2c(c1C#N)CC(C)(C)N(C)C2 | - | - | - | - | -
O=C(O)c1ccc(NC2=C(Cl)C(=O)c3ccccc3C2=O)cc1 | - | 47.0 | - | - | -

High-throughput results: PubChem BioAssay, several laboratories
